Rows were chosen to be rich in hits. Some 1.8% of all compounds tested hit in one or more screens of this group.
SUMO Mot1 rescue – SUMOylation pathway inhibition by Mot1-301 growth rescue. S. cerevisiae Mot1-301 growth rescue, ATP luminescence, 38.5C; percent above DMSO median, 100 means doubled. growth rescue, % at 18.8 µM. 1% of 320,000 active;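 active means every valid replicate shows activation above 250% relative to neutral control wells; inactive means the rest, any valid replicate at or below 250%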
Bfl-1 A1 inh – inhibitors of the anti-apoptotic protein A1, read as caspase activation. MEF A1-2A-BIM cells, Caspase-Glo 3/7 luminescence, 3 h; percent of clofoctol response, vehicle zero. caspase activation, % (no concentration beside the values). 0.066% of 330,000 active. AID 2462;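 active means over half of replicate activation scores above 10%, or exactly half above 10 with the replicate mean above 10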
aDG glyco up – increases alpha dystroglycan glycosylation | activation, % at 10 µM | AID 624168 | 0.22% of 360,000 active | Pro5-aDG cells, alpha-DG glycosylation AlphaScreen (IIH6); 0% Pro5, 100% B10-LARGE cell signal;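 active means activation of at least 8% versus controls, or a plate z-score of at least 8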;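 further: Pro5 are CHO cells carrying HIG-tagged alpha-DG that lacks glycosylation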
AI-2 QS modul – modulates the Vibrio harveyi AI-2 quorum sensing system; Vibrio harveyi JMH597 AI-2 luminescence/OD600 ratio, 9 h; stronger effect = lower value; strain lacks LuxN and CqsS sensors; 0 = neutral-control median; activity change, % at 7.5 µM; 0.4% of 300,000 active; in the data active means activity change below about -75%, passing the limit was not always enough;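 further: luminescence divided by OD600 gain over 9 h not by final OD600 alone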
ARNT-TACC3 inh – disruptors of human ARNT/TACC3 interaction | inhibition, % at 9.99 µM | AlphaScreen His-ARNT PAS-B/GST-TACC3 binding, luminescence; TACC3 fragment carries E629A point mutation | AID 623870 | 0.66% of 390,000 active;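 active means mean inhibition of replicates at least 50% and at least half of replicates each reaching 50%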
Yeast Mot1 SUMO – inhibits SUMO pathway, affecting Mot1-301 yeast growth | shares compounds with SUMO Mot1 rescue | S. cerevisiae Mot1-301 galactose growth, ATP luminescence, 24 h; -100 = growth of slx-deleted rescue strain | growth activity, percent, % at 42 µM | 2,300 tested, under 10 active;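 active means Signal drops as the depositor expects, and the fitted half-maximal dose is no more than ten times the top valid tested dose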;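 further: more negative values mean stronger growth rescue toward the control strain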
Each line names hits and unclear results; the compound was inactive in the other large screens (follow-up assays come after a bar, where shown).

CCN(C(=O)CCS(=O)(=O)c1ccc2c(c1)oc(=O)n2C)c1ccc(OC)cc1	SUMO Mot1 rescue 378 | Yeast Mot1 SUMO inactive
CCc1ccc2[nH]c(=O)c(C(c3nnnn3Cc3ccccc3)N3CCOCC3)cc2c1 (stereo not given)	SUMO Mot1 rescue 478.3 | Yeast Mot1 SUMO inactive
CC(=N[C@@H]1CCCC[C@H]1N=C(C)c1ccccc1O)c1ccccc1O	none
CCN(CC)c1nc(Nc2ccc(Cl)cc2)nc(OCC#N)n1	SUMO Mot1 rescue 735 | Yeast Mot1 SUMO inactive
COc1cccc(OC2(C)CCN(Cc3ccc(-c4ccccn4)cc3)C2)c1 (stereo not given)	none (no result: SUMO Mot1 rescue, Bfl-1 A1 inh, AI-2 QS modul, ARNT-TACC3 inh)
O=C(NCCc1ccccc1)c1cccc(N2CCCC2=O)c1	none
COc1cc(Cl)c(C)cc1NC(=O)CCCN1C(=O)CCC1=O	none (no result: AI-2 QS modul)
CC(=O)CN1C(=O)NC2(CCCc3ccccc32)C1=O (stereo not given)	none
O=C(CNC(=O)c1ccco1)OCC(=O)c1cccc2ccccc12	SUMO Mot1 rescue 434 | Yeast Mot1 SUMO inactive
Cc1ccc(Oc2ccc(OCC(=O)Nc3ccncc3)cc2)cc1	SUMO Mot1 rescue 378.1 (no result: AI-2 QS modul, ARNT-TACC3 inh) | Yeast Mot1 SUMO inactive
O=C1COc2ccc(C(=O)COC(=O)c3ncc(Cl)c(Cl)c3Cl)cc2N1	SUMO Mot1 rescue 851.5 (no result: AI-2 QS modul) | Yeast Mot1 SUMO inactive
COc1ccc(NC(=O)c2cc(S(=O)(=O)Nc3ccc(OC)cc3)cs2)cc1	SUMO Mot1 rescue 526.6 | Yeast Mot1 SUMO inactive
C=CCN1C=C2C(=O)C(C)(OC(=O)c3cnc4ccccc4n3)C(=O)C=C2C=C1/C=C/COC (stereo not given)	none
Cc1cc(N2CCN(C(=O)/C=C/C(=O)O)CC2)c2ccccc2n1	none
COC(=O)c1ccccc1N(C)S(C)(=O)=O	SUMO Mot1 rescue 563.2 | Yeast Mot1 SUMO inactive
CC1=CC(=O)C=C(C)C1=NOS(=O)(=O)c1ccccc1	none (no result: SUMO Mot1 rescue, Bfl-1 A1 inh)
Cc1ccc(N2C(=O)CC(Sc3nccc(C)n3)C2=O)cc1 (stereo not given)	none
COc1cccc(/C=C/C(=O)OCC(=O)Nc2ccc(Cl)cn2)c1	SUMO Mot1 rescue 759.8 | Yeast Mot1 SUMO inactive
CCN(CC)c1ccc(/C=N/NC(=O)OC(C)(C)C)cc1	SUMO Mot1 rescue 568.1 | Yeast Mot1 SUMO inactive
COCCCNC(=S)NNC(=O)c1ccccc1Br	none
COc1ccc(N2CCN(C(=O)C(=O)c3cccc([N+](=O)[O-])c3)CC2)cc1	none (no result: SUMO Mot1 rescue, Bfl-1 A1 inh, AI-2 QS modul, ARNT-TACC3 inh)
COc1ccccc1-c1sc2ccccc2c1-c1ccc2c(c1)OCO2	SUMO Mot1 rescue 997.9 | Yeast Mot1 SUMO inactive
CC(=O)N1CCC2(CC1)CC(=O)c1cc(OCC(=O)N3CCCC3)ccc1O2	SUMO Mot1 rescue 488.3 | Yeast Mot1 SUMO inactive
COC(=O)c1ccc(NC(=O)CCN2CCN(c3ccccc3)CC2)cc1	SUMO Mot1 rescue 519.5 (no result: ARNT-TACC3 inh) | Yeast Mot1 SUMO inactive
O=C(Nc1ccc(F)cc1)c1ccc(CSc2ccccc2)o1	SUMO Mot1 rescue active | Yeast Mot1 SUMO inactive
COc1cc(NC(=O)COC(=O)c2ccccc2F)cc(OC)c1	none
COC(=O)[C@@]12CCCCN1[C@H](c1ccc(-c3cccc(Cl)c3)cc1)[C@H]1C(=O)N(C)C(=O)[C@H]12	none
Cc1ccc(C(=O)N2CCCC2(C)C(=O)NCC(C)C)cc1F (stereo not given)	none (no result: SUMO Mot1 rescue, Bfl-1 A1 inh, AI-2 QS modul, ARNT-TACC3 inh)
COCCN(C(=O)C1CC1)c1nnc(-c2ccc(C)cc2)s1	SUMO Mot1 rescue 730.6 | Yeast Mot1 SUMO inactive
Cc1ccc(CN2CCN(Cc3ccc4cc(F)ccc4n3)CC2CCO)o1 (stereo not given)	none
Cc1ccc2c(Cl)cc(Cl)c(OCc3c(C)noc3C)c2n1	none
Cc1nc(C)n(CC(=O)N2CCCC(C(=O)c3cccc4ccccc34)C2)n1 (stereo not given)	SUMO Mot1 rescue 364.5 | Yeast Mot1 SUMO inactive
CC(C)(C)N(Cc1ccccc1)C(=O)CN1C(=O)NC2(CCCCCC2)C1=O	none (no result: AI-2 QS modul)
CCN1C(=O)CSC1=Nc1ccc(OC)cc1	none
O=C(CCSc1ccccc1)Nc1ncccn1	SUMO Mot1 rescue 730.8 | Yeast Mot1 SUMO inactive
CCOc1ccc(NS(=O)(=O)c2ccc(C(=O)NCc3cccnc3)cc2)cc1	SUMO Mot1 rescue 448.9, Bfl-1 A1 inh inconclusive (no result: AI-2 QS modul) | Yeast Mot1 SUMO inactive
CSc1nsc(SCC(=O)Nc2cccc(C(=O)O)c2)n1	SUMO Mot1 rescue 782.0 | Yeast Mot1 SUMO inactive
O=c1c2ccccc2ncn1Cc1ccc(Cl)c(Cl)c1	none
CCCCOC(=O)/C(=C/C=C/c1ccccc1)NC(=O)c1ccccc1	SUMO Mot1 rescue 815.0 | Yeast Mot1 SUMO inactive
Cc1ccc(S(=O)(=O)N2CCOCC2)cc1NC(=O)COC(=O)Cc1cccs1	none
Cc1ccnc(NC(=O)c2ccc(Br)s2)c1	SUMO Mot1 rescue 618 | Yeast Mot1 SUMO inactive
O=C1CC(c2c[nH]c3ccccc23)C(=O)N1c1ccccc1 (stereo not given)	SUMO Mot1 rescue 709 | Yeast Mot1 SUMO inactive
CC1(C)C2CC[C@]3(C)C(CC=C4[C@@H]5C[C@@](C)(CO)[C@@H](O)C[C@]56C[C@@H](OC6=O)[C@]43C)[C@@]2(C)CC[C@@H]1O (stereo not given in full)	SUMO Mot1 rescue 368.9 | Yeast Mot1 SUMO inactive
CCN(CCNC(=O)c1cc(C)nn1-c1ccccc1)c1ccccc1	none
Cc1ccc(S(=O)(=O)N2CCOCC2)cc1NC(=O)COC(=O)CNC(=O)c1ccccc1	SUMO Mot1 rescue 531.6 | Yeast Mot1 SUMO inactive
CCOC(=O)c1cc2sc(C)cc2n1CC(=O)Nc1ccc2c(c1)OCCO2	SUMO Mot1 rescue 784.4 | Yeast Mot1 SUMO inactive
CCOC(=O)C(C)(C)Sc1nc2c(cnn2-c2ccc(C)cc2)c(=O)[nH]1	SUMO Mot1 rescue 372.7 | Yeast Mot1 SUMO inactive
CC1=CC(=O)C(C(C)C)=C/C1=N/OS(=O)(=O)c1ccccc1	SUMO Mot1 rescue 390.0, Bfl-1 A1 inh 26.8, AI-2 QS modul inconclusive | Yeast Mot1 SUMO inactive
Nc1nnnn1CC(=O)N/N=C/c1ccccn1	none
C[C@@]12C(=O)Nc3cc(F)ccc3C(=O)N1[C@H]1c3cc(Br)ccc3OC[C@@H]1[C@@H]2c1ccccc1	none (no result: AI-2 QS modul)
c1cc2c(cc1-c1[nH]ncc1CN1CC3C[C@@H]4CC1C[C@H](C3)C4)OCO2	none
CCOc1ccc(-c2nnc(N(CC)C(=O)C3CCC3)s2)cc1	none
CC1CN(C(=O)c2cc([N+](=O)[O-])cc([N+](=O)[O-])c2)CC(C)O1 (stereo not given)	SUMO Mot1 rescue active | Yeast Mot1 SUMO inactive
CCOC(=O)C1CCCN(C(=O)C(=O)Nc2ccc3nc4n(c(=O)c3c2)CCCCC4)C1 (stereo not given)	none
Cc1cc(NC(=O)CCN2CCC(C)CC2)ccc1Br	none
O=C(Nc1ccncc1Cl)c1ccncc1	SUMO Mot1 rescue 435 | Yeast Mot1 SUMO inactive
CC(C)c1cccc(C(C)C)c1NC(=O)CCl	none
CSc1nc(N(C)NC(=O)c2ccccc2)c2ccccc2n1	none
CCc1ccc(S(=O)(=O)Nc2cccc(C3OCCCO3)c2)cc1	none
O=C(N/N=C/C(Br)=C/c1ccccc1)c1n[nH]c2c1CCC2	SUMO Mot1 rescue 507.8 | Yeast Mot1 SUMO inactive
COc1cc(CN2CCN(c3ncccn3)CC2)cc(OC)c1	SUMO Mot1 rescue 534.2 | Yeast Mot1 SUMO inactive

Compound activity deposited in PubChem by several laboratories.
